Test results taken from PubChem BioAssay (Tox21).
Values without a mark were called inactive. Calls of active or inactive are those of the source. Calls come from the whole dose curve; as a rule, active = well fitted curve in the direction sought with a large enough effect in the repeat runs; inconclusive = weak or mixed curves; inactive = flat fitted curve, though single readings scatter.

Test: qHTS assay to test for compound auto fluorescence at 590 nm (red) in HepG2 cell free culture (AID 720684)
Settings: cell-free medium autofluorescence, red 540/590 nm; series mostly up to 91.3 µM
Summary of the method: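 Steps: dispense MEM/10% FBS medium, no cells; pin compound or DMSO vehicle; read red channel, Ex/Em 540/590 nm. Output given as Rose Bengal sodium equivalents.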
% is set by controls: 0 for no effect and ±100 for the full control effect.

SMILES | outcome | fluorescence, % of Rose Bengal
CC1CCc2cc(F)cc3c(=O)c(C(=O)O)cn1c23 (stereo not drawn) | inactive | 
CC1=CCC(C(C)C)C=C1 (stereo not drawn) | inactive | 
CC(=O)c1ccc2c(c1)[C@H](NC(=O)c1ccc(F)cc1)[C@@H](O)C(C)(C)O2 | inactive | 
C=C(C)C(=O)OC(C)C | inactive | 
CC(C)c1ccccc1C(C)C | inactive | 
CCOc1cc(OCC)c(C(=O)CCC(=O)O)cc1OCC | inactive | 
CC(C)CCCC(C)CCO (stereo not drawn) | inactive | 
CC(C)(C)C1CCCCC1O (stereo not drawn) | inactive | 
CCC(=O)OC(C)(C)C1CC=C(C)CC1 (stereo not drawn) | inactive | 
Cc1ncsc1CCO | inactive | 
CCCOc1ccc2nc(NC(=O)OC)[nH]c2c1 | inactive | 
COCCOCCOCCOCCOC | inactive | 
CC(=O)Nc1ccc(/C=N/NC(N)=S)cc1 | inactive | 
COc1ccc(C(C)=O)cc1 | inactive | 
N=C(N=C(N)N)N1CCOCC1 |  | 0.0286% [at 18.6 µM]
CCCCCCCCCO | inactive | 
CC[C@H](C)[C@H](N)C(=O)O | inactive | 
Cc1cc(NC(=O)C(=O)O)cc(C)c1Oc1ccc(O)c2c1CCC2 | inactive | 
O=C(C(=O)c1ccc(Br)cc1)c1ccc(Br)cc1 |  | -0.0316% [at 18.6 µM]

SMILES | outcome | fluorescence, % of Rose Bengal
C#CCOC(=O)[C@@H](C)Oc1ccc(Oc2ncc(Cl)cc2F)cc1 | inactive | 
CC(C)=CCCC(C)CC=O (stereo not drawn) | inactive | 
COCCO | inactive | 
O=C=NC1CCC(CC2CCC(N=C=O)CC2)CC1 (stereo not drawn) | inactive | 
CC(C)c1cccc(C(C)C)c1NC(=O)NS(=O)(=O)c1cc(C(C)(C)O)co1 | inactive | 
N#Cc1cc2ccccc2c2ccccc12 | inactive | 
Nc1nc(N)c2nc(CNc3ccc(C(=O)N[C@@H](CCC(=O)O)C(=O)O)cc3)cnc2n1 | inactive | 
C1=Cc2ccccc2C1 | inactive | 
CCCCCc1ccc(N)cc1 | inactive | 
Cc1cccc(OCCOc2cccc(C)c2)c1 | inactive | 
Cc1ccc(C(=O)C(C)CN2CCCCC2)cc1 (stereo not drawn) | inactive | 
N#Cc1c(F)cccc1F | inactive | 
Nc1cnn([C@@H]2O[C@H](CO)[C@@H](O)[C@H]2O)c(=O)n1 | inactive | 
CC[C@H](C)[C@@H](C(=O)O)n1sc2ccccc2c1=O | inactive | 
O=C1[C@H](CC[C@H](O)c2ccc(F)cc2)[C@@H](c2ccc(O)cc2)N1c1ccc(F)cc1 | inactive | 
CC(C)(C)C(=O)OCOP(=O)(COCCn1cnc2c(N)ncnc21)OCOC(=O)C(C)(C)C | inactive | 
CC(=O)CC(=O)c1ccccc1 | inactive | 
CCCCCCc1ccc(N)cc1 | inactive | 
CC(=O)[C@@]1(O)CC[C@H]2[C@@H]3C[C@H](C)C4=CC(=O)CC[C@]4(C)[C@H]3CC[C@@]21C | inactive | 
